Measured values reported in paper PMC4336329 (PLoS ONE, 2015).
Out of some 310,000 compounds screened, about 14,000 (4.5%) showed an effect of 50% or more. The effect is printed as a negative number. For the sample, strong results were picked, then their nearest neighbours and some compounds at random.

The compounds below were run against human ether-à-go-go-related gene (hERG) potassium channel (human, UniProt Q12809) (assay: primary screen, population patch clamp on CHO cells stably expressing hERG; higher = less effect of the substance).
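Note: peak tail current of the secondary pulse compared with the same well before compound.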

Chain of human ether-à-go-go-related gene (hERG) potassium channel (Q12809 whole entry, looked up): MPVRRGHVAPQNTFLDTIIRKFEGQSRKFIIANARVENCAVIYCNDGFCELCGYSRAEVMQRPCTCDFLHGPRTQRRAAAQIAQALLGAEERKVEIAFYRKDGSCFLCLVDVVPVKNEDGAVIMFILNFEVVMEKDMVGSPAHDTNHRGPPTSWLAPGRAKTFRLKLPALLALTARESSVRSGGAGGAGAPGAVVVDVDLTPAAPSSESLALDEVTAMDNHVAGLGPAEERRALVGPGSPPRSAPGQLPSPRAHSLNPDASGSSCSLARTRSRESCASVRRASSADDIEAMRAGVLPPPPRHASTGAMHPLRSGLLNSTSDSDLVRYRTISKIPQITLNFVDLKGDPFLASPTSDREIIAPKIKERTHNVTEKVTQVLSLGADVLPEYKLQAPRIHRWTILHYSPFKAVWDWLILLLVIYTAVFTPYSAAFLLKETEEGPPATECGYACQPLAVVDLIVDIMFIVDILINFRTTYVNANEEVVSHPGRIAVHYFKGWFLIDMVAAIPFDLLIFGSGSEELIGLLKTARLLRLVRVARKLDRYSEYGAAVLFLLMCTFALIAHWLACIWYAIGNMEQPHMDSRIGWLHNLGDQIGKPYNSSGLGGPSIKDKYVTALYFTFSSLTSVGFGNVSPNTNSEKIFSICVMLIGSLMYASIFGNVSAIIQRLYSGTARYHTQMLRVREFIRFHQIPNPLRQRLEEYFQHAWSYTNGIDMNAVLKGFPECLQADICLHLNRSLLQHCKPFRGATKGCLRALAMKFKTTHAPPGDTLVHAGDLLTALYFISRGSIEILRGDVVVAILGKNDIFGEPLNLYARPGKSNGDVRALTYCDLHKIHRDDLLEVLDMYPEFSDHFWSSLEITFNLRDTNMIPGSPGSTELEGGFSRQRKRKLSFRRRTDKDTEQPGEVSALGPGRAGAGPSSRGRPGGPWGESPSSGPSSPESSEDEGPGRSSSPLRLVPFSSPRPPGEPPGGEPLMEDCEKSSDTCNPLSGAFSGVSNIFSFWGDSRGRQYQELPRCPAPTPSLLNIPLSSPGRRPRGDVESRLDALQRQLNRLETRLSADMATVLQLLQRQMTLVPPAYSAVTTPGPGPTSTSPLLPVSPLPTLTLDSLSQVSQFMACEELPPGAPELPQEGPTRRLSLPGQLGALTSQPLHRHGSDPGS

Row | Structure (SMILES) | hERG current change (%, negative = inhibition) at 10uM
1 | CC(=O)[C@@H]1[C@@H](C)N(Cc2ccccc2)C(=O)N[C@H]1c1ccccc1 | 10.4%
2 | CCOC(=O)c1c(C)n(C)c2ccc(O)c(CN3CCN(C)CC3)c12 | -3.46%
3 | COC(=O)C1=C(c2ccc(OC)c(OC)c2)C[C@@H]2CC[C@H]1N2C(=O)N1CCC(C)CC1 | 5.39%
4 | CCCNc1c(NS(=O)(=O)c2ccc(OC)c(OC)c2)c(=O)oc2ccccc12 | -74.1%
5 | O=C(C1CCCCC1)N1CCN(c2ccccc2F)CC1 | -7.04%
6 | O=C(CCCn1nnc2ccccc2c1=O)N[C@@H](Cc1ccccc1)C(=O)O | 13%
7 | CC1(C)CC(=O)C(C=Nc2ccc(Cl)cn2)=C(O)C1 | 11.6%
8 | O=C(O)c1ccc(CNC(=O)c2ccc(S(=O)(=O)N3CCCCC3)cc2)cc1 | -1.88%
9 | O=C(CSc1nnc(Cc2cccs2)n1Cc1ccco1)Nc1cccc(Cl)c1 | -13.9%
10 | CCOC(=O)c1c(NC(=O)c2nn(CC)cc2Br)sc2c1CCCCC2 | 8.6%
11 | O=C(COc1ccc(Br)cc1F)NC1CCN(Cc2ccccc2)CC1 | -74%
12 | COc1ccccc1N1CCN(C/C(C)=C/c2ccccc2)CC1 | -63.4%
13 | COCC(=O)N1CCc2ccc(NC(=O)c3ccc(C(F)(F)F)cc3)cc2C1 | -38.3%
14 | Clc1ccc(COc2ccccn2)cc1Cl | -6.01%
15 | Cc1cc(NC(=O)NC(=O)c2ccccc2F)no1 | 13.7%
16 | O=[N+]([O-])c1ccc(NCCO)c2ncccc12 | 2.11%
17 | Fc1cccc(Cl)c1Cn1nnc2c(-n3ccnc3)ncnc21 | 0.152%
18 | CCCOc1ccc(C(=O)Nc2c[nH]c(=O)[nH]c2=O)cc1 | -6.41%
19 | Clc1ccc(OCCCN2CCCC2)cc1Cl.O=C(O)C(=O)O | -67.7%
20 | Cc1nccn1CCOc1ccc(Cl)cc1.O=C(O)C(=O)O | -38.4%
21 | COc1cc(O)c(C(CC(=O)N2CCCC2)c2ccc3c(c2)OCO3)c(OC)c1 (stereo not drawn) | 6.4%
22 | CCN1CCN(c2ccc(S(=O)(=O)N3CCOCC3)cc2NC(=O)C(C)Oc2cccc(Cl)c2)CC1 (stereo not drawn) | -70.8%
23 | CSc1ccccc1C(=O)NCC(c1ccco1)N(C)C (stereo not drawn) | 16.9%

Row | Structure (SMILES) | hERG current change (%, negative = inhibition) at 10uM
24 | C=C1CCC2[C@](C)(CO)[C@H](O)CC[C@@]2(C)[C@@H]1C/C=C1\C(=O)OC[C@H]1O (stereo partly drawn) | 18.9%
25 | Cc1ccc(S(=O)(=O)c2nc(-c3ccccc3)oc2N2CCC(C(N)=O)CC2)cc1 | -26.3%
26 | CCCn1c(SCC(=O)Nc2sc(C)c(C)c2C#N)nnc1C(C)C | -9.76%
27 | Nc1nc(SCC(=O)NCc2ccco2)[nH]c(=O)c1-c1ccccc1 | 22.3%
28 | N#Cc1c(Cl)nsc1NC(=O)c1ccccc1 | 8.24%
29 | CCCC(c1nnnn1Cc1ccc(F)cc1)N1CCN(CC)CC1 (stereo not drawn) | -53%
30 | CCOC(=O)c1ccc(NC(=O)c2nc[nH]c2C(=O)NCC(=O)OC(C)(C)C)cc1 | 19.5%
31 | Cc1cccc(N2CCN(C(=O)Cc3cn(C)c4ccccc34)CC2)c1C | -7.32%
32 | COc1ccc(NC(=O)CNS(=O)(=O)c2ccc(Cl)cc2)cc1 | 3.79%
33 | O=C(O)c1cccc(N2C(=O)c3cc4cccc(Br)c4cc3C2=O)c1 | 18.4%
34 | CCCCCn1c(CN2CCN(C(=O)OCC)CC2)nc2c1c(=O)[nH]c(=O)n2C | -69.8%
35 | N#CCCN1CCCc2cc(N=Nc3ccc(C(F)(F)F)cc3)ccc21 | 13.4%
36 | CCc1ccc(N(CC)c2ncnc3nc[nH]c23)cc1 | -4.89%
37 | CC(C)NC(=S)N1CCN(C/C=C/c2ccccc2)CC1 | -15.5%
38 | CCCn1c(SCC(=O)NCc2ccco2)nnc1-c1ccncc1 | 19.9%
39 | COc1ccccc1C1CCN(Cc2ccc(C)cc2)CC1 | -90%
40 | CCOc1ccc(NS(=O)(=O)c2ccc(C(=O)N3CCC3)cc2)cc1 | -4.09%
41 | Cc1cc(C(=O)COC(=O)c2cccn2C)c(C)n1Cc1ccco1 | 21.4%
42 | CCCCNC(=O)O[C@H]1C[C@@H]2CCN3C(=O)CCC(C)(C)[C@H](C1)[C@H]23 | -23.5%
43 | CCCn1c(-c2cc(OC)c(OC)c(OC)c2)nc2c1c(=O)[nH]c(=O)n2Cc1ccccc1 | 5.09%
44 | C[C@]12CC[C@H](O)C[C@@H]1CC[C@@H]1[C@@H]2CC[C@]2(C)C(=O)CC[C@@H]12 | -58.3%
45 | Cc1nn(-c2ccccc2)c(N2CCCC2)c1/C=N/NC(=O)c1cc(-c2ccccc2)nc2ccccc12 | 13.3%
